The values below come from PubChem BioAssay (NCI).

Compounds without any hit were thinned out: in the full panel of roughly 83,000, 20% have a hit.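 Activity criterion: percent growth below 10, measured after cells in 96-well plates were exposed to a single compound concentration for 48 hours.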 Unmarked numbers belong to inactive results. Active and inactive are the calls of the source.

Among the test systems are SR leukemia; RPMI-8226 leukemia; OVCAR-8 ovarian; OVCAR-5 ovarian; OVCAR-4 ovarian; SK-OV-3 ovarian; IGROV1 ovarian; OVCAR-3 ovarian; HS 578T breast; NCI/ADR-RES ovarian.
Holding throughout (test): NCI-60 one-dose screen, 48 h (100 = growth as untreated, 0 = no growth, -100 = all killed)
What all share (settings): 10 µM unless noted

`CN(C)C(=O)OCc1nc2c(N3CCOCC3)nc(-c3ccccc3)nc2n1C`: the growth is 4.42% (active) in the experiment on SR leukemia; -30% (active) in the experiment on RPMI-8226 leukemia; -5.95% (active) with OVCAR-8 ovarian; -85.5% (active) in the experiment on OVCAR-5 ovarian; -82.2% (active) in the experiment with OVCAR-4 ovarian; 59.7% in the experiment on SK-OV-3 ovarian. For the same molecule, the growth is -95.2% (active) in the experiment with IGROV1 ovarian, -78.1% (active) with OVCAR-3 ovarian, -35.2% (active) in the experiment on HS 578T breast and -8.35% (active) in the experiment with NCI/ADR-RES ovarian.
Consider `COc1ccc2c(c1)OC1=C(C(=O)OC1)C2c1cc(OC)c(OC)c(OC)c1` (stereo not given), for which the growth in the experiment on SR leukemia was 15.3%; with RPMI-8226 leukemia, 11.5%; in the experiment on OVCAR-8 ovarian it was 21.1%; in the experiment with OVCAR-5 ovarian, 32.7%; in the experiment with OVCAR-4 ovarian, 56.3%; in the experiment on SK-OV-3 ovarian, 13%. In addition, the growth is 49% with IGROV1 ovarian, -55.9% (active) in the experiment on OVCAR-3 ovarian and 1.95% (active) in the experiment with NCI/ADR-RES ovarian.
For `COc1ccccc1-c1c(-c2ccc(Cl)cc2)c2cc3c(cc2[nH]c1=O)OCCO3`, the growth in the experiment with SR leukemia is 45.8%; with RPMI-8226 leukemia, -57.2% (active); with OVCAR-8 ovarian, 68.5%; in the experiment on OVCAR-5 ovarian, 91.1%; with OVCAR-4 ovarian, 68.5%; in the experiment on SK-OV-3 ovarian it was 101%. Further, the growth in the experiment on IGROV1 ovarian was 77%; with OVCAR-3 ovarian, 64.5%; in the experiment with NCI/ADR-RES ovarian, 72.3%.
Turning to `ClCC1(Cn2cnc3c(Cl)nc(Cl)nc32)COC1`, the growth in the experiment on SR leukemia is 86.1%; with RPMI-8226 leukemia, 87.7%; in the experiment on OVCAR-8 ovarian, 105%; in the experiment with OVCAR-5 ovarian it was 99.5%; with OVCAR-4 ovarian, 93.3%; with SK-OV-3 ovarian, 93.8%. The growth was 84.4% in the experiment with OVCAR-3 ovarian, 50.9% with HS 578T breast and 106% in the experiment on NCI/ADR-RES ovarian.
Take `COc1ccc(-c2nc(N=Nc3c(O)[nH]c4ccccc34)nc(N3CCOCC3)c2C#N)cc1`: the growth was 41.7% in the experiment on SR leukemia; 60.2% in the experiment on RPMI-8226 leukemia; 44.2% in the experiment on OVCAR-8 ovarian; 81.9% with OVCAR-5 ovarian; 59.5% in the experiment with OVCAR-4 ovarian; 66.8% in the experiment on SK-OV-3 ovarian. The growth in the experiment on OVCAR-3 ovarian is 67.4%; with HS 578T breast, 47.5%; in the experiment with NCI/ADR-RES ovarian it was 59.7%.
`O=C(Cc1ccc(/C=C/C(=O)c2ncc[nH]2)cc1)Nc1ccc(C(F)(F)F)cc1`: the growth in the experiment on SR leukemia was 0.627% (active); in the experiment on RPMI-8226 leukemia it was -38.2% (active); in the experiment with OVCAR-8 ovarian, -2.81% (active); in the experiment on OVCAR-5 ovarian it was 78.9%; in the experiment with OVCAR-4 ovarian it was 51.1%; in the experiment on SK-OV-3 ovarian it was 73.3%. Besides, the growth is 23.7% in the experiment with IGROV1 ovarian, 1.88% (active) in the experiment with OVCAR-3 ovarian, 36.1% in the experiment on HS 578T breast and 60.3% in the experiment with NCI/ADR-RES ovarian.
With `CCOC(=O)c1ccc(Nc2ccnc(SCC(=O)c3ccc(C#N)cc3)n2)cc1`, the growth in the experiment with SR leukemia was 54.1%; in the experiment with RPMI-8226 leukemia, 20.4%; with OVCAR-8 ovarian, 22.8%; with OVCAR-5 ovarian it was 107%; in the experiment on OVCAR-4 ovarian, 65.2%; in the experiment on SK-OV-3 ovarian, 101%. Moreover, the growth is 79.1% in the experiment on OVCAR-3 ovarian, 92.1% with HS 578T breast and 41.5% with NCI/ADR-RES ovarian.
Take `Fc1ccc2nc3c(cc2c1)CSc1nnc(-c2ccc[nH]c2=S)n1N3`: the growth is 90.4% in the experiment on SR leukemia; 95.5% in the experiment on RPMI-8226 leukemia; 105% with OVCAR-8 ovarian; 95.4% in the experiment on OVCAR-5 ovarian; 91.5% with OVCAR-4 ovarian; 86.9% in the experiment on SK-OV-3 ovarian. The growth was 109% with OVCAR-3 ovarian, 96.3% in the experiment on HS 578T breast and 103% with NCI/ADR-RES ovarian.
`O=c1[nH]c(=O)[nH]c(=S)[nH]1`: the growth is 106% in the experiment with SR leukemia; 106% in the experiment with RPMI-8226 leukemia; 101% in the experiment with OVCAR-8 ovarian; 102% in the experiment on OVCAR-5 ovarian; 109% in the experiment on OVCAR-4 ovarian; 111% in the experiment on SK-OV-3 ovarian. Moreover, the results for the growth in the experiment on OVCAR-3 ovarian, in the experiment on HS 578T breast and in the experiment on NCI/ADR-RES ovarian were 119%, 99.3% and 105%, respectively.
As to `CN1C(=O)N(C)C2NC(N/N=C/c3ccccc3)=NC21` (stereo not given), the growth in the experiment on SR leukemia is 117%; in the experiment on RPMI-8226 leukemia, 138%; in the experiment on OVCAR-8 ovarian it was 102%; in the experiment with OVCAR-5 ovarian it was 98.3%; in the experiment on OVCAR-4 ovarian, 103%; in the experiment on SK-OV-3 ovarian it was 115%. The growth with IGROV1 ovarian is 102%; in the experiment on OVCAR-3 ovarian, 106%; with HS 578T breast, 94.7%; with NCI/ADR-RES ovarian, 104%.
On to `COc1cc(NCCCN(CC(C)C)C2CCCC2)c2ncccc2c1`, for which the growth in the experiment on SR leukemia was 16.8%; with RPMI-8226 leukemia, 35.5%; in the experiment with OVCAR-8 ovarian it was 59.2%; in the experiment with OVCAR-5 ovarian, 96.3%; with OVCAR-4 ovarian, 22.5%; with SK-OV-3 ovarian it was 84.6%. The growth was 50.6% in the experiment with IGROV1 ovarian, 52.6% with OVCAR-3 ovarian and 71.8% in the experiment with NCI/ADR-RES ovarian.
For the molecule `N#C/C(=C\c1ccc(Br)cc1)n1nnc2cccc(F)c21`, the growth with SR leukemia was 10.1%; in the experiment on RPMI-8226 leukemia, -19.6% (active); in the experiment with OVCAR-8 ovarian, 8.42% (active); in the experiment on OVCAR-5 ovarian it was 10.5%; in the experiment on OVCAR-4 ovarian it was 17.5%; with SK-OV-3 ovarian, 78.3%. The growth in the experiment on IGROV1 ovarian is 4.13% (active); in the experiment with OVCAR-3 ovarian, -31.5% (active); in the experiment on HS 578T breast it was -11.1% (active); with NCI/ADR-RES ovarian, 3.27% (active).
For the molecule `C=C1C(=O)O[C@H]2[C@H]1CC/C(COC(=O)NCCc1c[nH]c3ccc(Cl)cc13)=C\CC[C@@]1(C)O[C@@H]21`, the growth in the experiment on SR leukemia was -4.62% (active); with RPMI-8226 leukemia, -31.9% (active); with OVCAR-8 ovarian, -43.6% (active); in the experiment on OVCAR-5 ovarian it was -11.3% (active); in the experiment on OVCAR-4 ovarian it was -80.8% (active); in the experiment with IGROV1 ovarian, -83.9% (active). Moreover, the growth was -96.4% (active) in the experiment with OVCAR-3 ovarian, 22.8% in the experiment on HS 578T breast and 33.9% with NCI/ADR-RES ovarian.
Turning to `COc1cc2nc(-c3ccc(C(F)(F)F)cc3)cc(OCCCN3CCCCC3)c2cc1OC`, the growth was 8.2% (active) in the experiment on SR leukemia; 24.8% in the experiment with RPMI-8226 leukemia; 52.4% with OVCAR-8 ovarian; 57.7% with OVCAR-5 ovarian; 54.7% with OVCAR-4 ovarian; 31.8% with IGROV1 ovarian. Moreover, the growth is 60.1% with OVCAR-3 ovarian, 59.1% in the experiment on HS 578T breast and 49.7% with NCI/ADR-RES ovarian.
